Assay results reported in PubChem BioAssay AID743314 (Broad Institute, 2014).
Potency and affinity values are given separately. Records with an inconclusive call do not appear.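 The calls were made as follows: active = fitted half-maximal concentration no higher than twice the top tested dose, in every repeat run; inconclusive = repeat runs disagree, poor fit, or flat partial inhibition; inactive = the rest.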

Molecular target: Endoplasmic reticulum aminopeptidase 1 (Homo sapiens) (UniProt Q9NZ08)
Assay: ERAP1 aminopeptidase inhibitors, dose response, biochemical, cherry-pick, set 2, plate reader (AID 743314);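 also: 0% = neutral control wells and -100% = L-leucinethiol positive control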
Settings: Recombinant ERAP1, Leu-AMC fluorescence, 60 min; series mostly up to 11 µM; activity change, negative = inhibition: at the top concentration

Sequence of Endoplasmic reticulum aminopeptidase 1 (Homo sapiens) (Q9NZ08 whole entry, looked up): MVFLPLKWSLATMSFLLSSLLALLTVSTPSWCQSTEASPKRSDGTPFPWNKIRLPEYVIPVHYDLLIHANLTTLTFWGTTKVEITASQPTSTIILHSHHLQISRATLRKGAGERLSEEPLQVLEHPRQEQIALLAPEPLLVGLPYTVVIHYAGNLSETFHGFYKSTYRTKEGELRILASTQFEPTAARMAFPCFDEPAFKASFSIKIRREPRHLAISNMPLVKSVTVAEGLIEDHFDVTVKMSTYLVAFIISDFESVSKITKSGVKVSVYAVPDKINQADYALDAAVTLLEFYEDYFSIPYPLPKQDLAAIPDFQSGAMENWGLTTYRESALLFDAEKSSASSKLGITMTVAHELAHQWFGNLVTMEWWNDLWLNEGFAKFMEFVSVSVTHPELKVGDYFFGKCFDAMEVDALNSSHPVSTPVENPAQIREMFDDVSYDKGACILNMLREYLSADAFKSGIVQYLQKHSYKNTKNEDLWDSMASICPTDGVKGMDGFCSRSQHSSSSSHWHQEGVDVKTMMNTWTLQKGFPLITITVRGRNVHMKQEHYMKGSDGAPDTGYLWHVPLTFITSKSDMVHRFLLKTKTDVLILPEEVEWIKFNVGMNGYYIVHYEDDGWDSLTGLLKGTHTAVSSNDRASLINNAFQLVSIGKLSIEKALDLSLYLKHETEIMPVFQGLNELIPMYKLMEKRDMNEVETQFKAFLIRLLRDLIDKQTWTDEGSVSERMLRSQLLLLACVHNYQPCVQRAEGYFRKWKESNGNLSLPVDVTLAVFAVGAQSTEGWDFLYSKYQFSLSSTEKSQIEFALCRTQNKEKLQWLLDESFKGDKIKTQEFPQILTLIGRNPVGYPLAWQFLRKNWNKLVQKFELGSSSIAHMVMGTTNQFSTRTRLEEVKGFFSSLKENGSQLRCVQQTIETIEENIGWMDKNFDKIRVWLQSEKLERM

Activity change, negative = inhibition, inactive:
COc1cc2cc(C(=O)N3CCN(Cc4ccc5c(c4)OCO5)CC3)c(=O)oc2cc1OC 52.3% [at 5.6 µM], C[C@H]1CCCCO[C@@H](CN(C)C)[C@@H](C)CN([C@@H](C)CO)C(=O)c2cc(NS(=O)(=O)c3ccc(Cl)cc3)ccc2O1 53%, C[C@H]1CN([C@@H](C)CO)C(=O)c2cccc(NC(=O)Nc3ccc(F)cc3)c2O[C@@H]1CN(C)C(=O)Nc1ccc2c(c1)OCO2 51%, CCCCCn1c(=NC(=O)c2ccco2)c(C(=O)OCC)cc2c(=O)n3ccccc3nc21 -30.4%, COc1ccccc1-c1cc(-c2ccccc2)nc(SCC(=O)O)c1C#N -3.43%, CCN1CCN(c2ccc(S(=O)(=O)N3CCCCC3)cc2NC(=O)c2ccccc2)CC1 -6.46%, O=C(CSc1nc2ccccc2c(=O)n1-c1ccccc1)NCC1CCCO1 (stereo not given) -4.58%, O=S(=O)(Nc1cccc(-c2cn3c(n2)SCC3)c1)c1ccccc1F -32.8% [at 5.6 µM], O=C(CNC(=O)OCc1ccccc1)Nc1ccc(F)cc1 -11.2%, Cc1ccc(S(=O)(=O)c2cc3ccc(O)cc3oc2=O)cc1C 315% [at 5.6 µM], COc1ccc(-c2c(C)c3ccc(O)cc3oc2=O)cc1OC 2.53%, CCCC#Cc1ccc2c(c1)O[C@H](CN(C)Cc1ccncc1)[C@@H](C)CN([C@H](C)CO)S2(=O)=O 14.5%, C[C@@H]1CN([C@H](C)CO)C(=O)c2cc(NS(=O)(=O)c3ccc(Cl)cc3)ccc2O[C@@H](C)CCCCO[C@@H]1CN(C)C 3.13%, CCC(=O)N1[C@@H](CO)[C@@H](c2ccccc2)C12CN(Cc1cccnc1)C2 43%, Cc1ccc(-c2cc(C(=O)N3CCCC3)c3ccccc3n2)s1 75.3%, CN(C)C(=O)[C@H]1[C@H](CO)[C@H]2Cn3c(cccc3=O)[C@@H]1N2CC1CCCC1 31.6%, Cc1ccc2nc3c(cc(C(=O)NCc4ccccc4)c(=N)n3CCCn3ccnc3)c(=O)n2c1 51.3%, O=c1cc(CN2CCN(Cc3ccccc3)CC2)c2ccc(O)cc2o1 273%, CCN(CC(=O)Nc1ccccc1C(F)(F)F)C(=O)Cn1c(=O)cnc2ccccc21 -3.54%, CCN(CC)C(=O)c1ncn(C)c1C(=O)N(CC)CC 5.06%, N#Cc1ccccc1OCC(=O)OCC(=O)c1ccc2c(c1)NC(=O)CO2 -8.39%, CCOC(=O)N1CCc2c(sc(NC(=O)c3ccc(S(=O)(=O)N4CCCC4)cc3)c2C#N)C1 -2.67%, COc1ccc(C2=NN(c3ccc(C(=O)O)cc3)C(c3ccc(OC)c(OC)c3)C2)cc1 (stereo not given) 364%, C/C=C/c1ccc([C@H]2[C@@H](CO)N(C(=O)CC)[C@@H]2CNCC2CCCCC2)cc1 38.1%, C[C@@H]1CN([C@@H](C)CO)C(=O)c2cccc(NC(=O)Nc3ccc(C(F)(F)F)cc3)c2O[C@H]1CN(C)C 29%
